# Results published in publication PMC5540273 (PLoS ONE, 2017).
# Tested on: ABL2
# Conditions: concentration: 1 μM, replicates: in singlicate; n = 1
# 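Note: KINOMEscan kinase panel screen.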
row,SMILES,%Inh [%]
1,COc1cccc(NC(=O)NCCNc2ccnc(Nc3ccc(F)cc3)n2)c1 [GSK1379879],6
2,CS(=O)(=O)c1cccc(CNc2nc(Nc3ccc4c(c3)CCC(=O)N4)ncc2C(F)(F)F)c1,0
3,c1ccc(Oc2ccc(Nc3ccnc4cc(-c5ccc(CN6CCCCC6)o5)ccc34)cc2)nc1 [GW567143],24
4,COC(=O)Nc1nc2cc(Oc3ccc(NC(=O)Nc4cccc(SC)c4)cc3)ccc2[nH]1.Cl [GW697999],76
5,Nc1ncc(-c2ccc3nccc(-c4ccncc4)c3c2)cc1S(=O)(=O)N1CCCCC1 [GSK1693850],9
6,Cc1ccc(-c2ccc3occ(-c4ccc(S(C)=O)cc4)c3c2)nn1 (stereo not drawn),0
7,CC(C)NCC(Cc1ccccc1)NC(=O)c1cc(Br)c(-c2ccnc3[nH]ccc23)s1.Cl.Cl (stereo not drawn) [GSK1383281],5
8,Cc1ccc(Nc2ccnc(Nc3ccc(C)c(F)c3)n2)cc1O.Cl [GW582868],70
9,Nc1cccc(-c2ccc3c(N)n[nH]c3c2)c1 [GSK2193613],21
10,CN1CCN(Cc2ccc(NC(=O)Nc3ccc(N(C)c4ccnc(Nc5ccc(CS(C)(=O)=O)cc5)n4)cc3)cc2)CC1.Cl [GW827654],81
11,Cc1ccc(NC(=O)c2ccc(Cl)c(Cl)c2)cc1-c1ccc(C(=O)Nc2ccncc2)cc1 [GSK1398460],41
12,CN(c1ccc(NC(=O)N2CCN(CCCN3CCOCC3)CC2)cc1)c1ccnc(Nc2ccc(CS(C)(=O)=O)cc2)n1.Cl [GW830899],8
